The entries come from a sample that favours hits as a whole.
MARV entry inh: qHTS for inhibitors of binding or entry into cells for Marburg Virus; 300,000 tested, 1.8% active; Marburg virus pseudotyped entry inhibition, cell reporter; Potency, µM (highest dose often 37.8 µM), inactives show top-dose activity change, negative = inhibition, actives largely listed as inhibitors; AID 540276, 2011; calls by dose curve; tested in HEK293 cells; also: potency is read from the fitted curve at half-maximal effect; % is scaled to controls: 0 for no effect and ±100 for the full control effect
LASV entry inh: qHTS for Inhibitors of binding or entry into cells for Lassa Virus. 300,000 tested, 1.2% active. Lassa virus pseudotype entry inhibition, cell reporter. Potency, µM (series often up to 37.9 µM), for inactives: at the top dose activity change, negative = inhibition, hits mostly inhibitors; calls by dose curve; tested in HEK293 cells; also: potency is read from the fitted curve at half-maximal effect; % is scaled to controls: 0 for no effect and ±100 for the full control effect; nearly all actives have a fitted effect of over 50% in size
AMA1-RON2 inh: qHTS for Inhibitors of AMA1-RON; Towards Development of Antimalarial Drug Lead: Primary Screen; Plasmodium falciparum AMA1 (3D7) - RON2 peptide interaction; AlphaScreen AMA1-biotinylated RON2 peptide binding; Potency, µM (series often up to 58.2 µM), for inactives: at the highest dose activity change, negative = inhibition, actives largely listed as inhibitors; 360,000 tested, 0.2% active; AID 720542, 2013; active = well fitted inhibition curve with a large enough effect; inconclusive = small, poorly fitted or top-dose-only effect; inactive = no such curve, though single readings can be large or run the other way;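 also: potency is read from the fitted curve at half-maximal effect; 0% = vehicle wells and -100% = peptide control; nearly all actives have a fitted effect of over 45% in size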
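AMA1 (3D7) with his tag at 25 nM final met compounds first, then biotinylated RON2 peptide at 25 nM; detection used donor plus acceptor beads, 10 µg/mL apiece, read by AlphaScreen after 30 min at room temperature.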
Shiga toxin inh: A qHTS for Small Molecule Inhibitors of Shiga Toxin. Vero cells, Shiga toxin protein synthesis inhibition reporter. inhibition, % at 38.7 µM. 290,000 tested, 9.2% active; in the data active = inhibition mostly above about 28%, no sharp cut-off; inactive = mostly below about 43%; also: 0% is about no effect
Cycloheximide cs: Cycloheximide Counterscreen for Small Molecule Inhibitors of Shiga Toxin. cell reporter, cycloheximide protein synthesis inhibition counterscreen. max response, %. 300,000 tested, 12% active. AID 2314, 2010; in the data active = max response mostly above about 13%, no sharp cut-off; inactive = mostly below about 14%; also: read at 38.3 µM for the half of the compounds with a filed dose; 0% is about no effect
An asterisk follows results filed as active; ? = inconclusive; . = no result shown; + = active, no number; [ ] = remark or other dose.

SMILES | MARV entry inh | LASV entry inh | AMA1-RON2 inh | Shiga toxin inh | Cycloheximide cs
CCOC(=O)N1CCN(C(=O)COc2ccccc2[N+](=O)[O-])CC1 | 5% | 6% | -2% | -11 | 10
CCn1c(NCc2cccc(OC)c2OC)nc2ccccc21 | 1% | 5% | 19% | 26* | 13
COc1ccc(OCC(=O)Nc2cccc(-c3nc4ccccc4o3)c2)cc1 | -14% | 3% | -1% | 123* | 45*
CC(=O)c1ccc(Nc2nc(-c3sc(C)nc3C)cs2)cc1 | . | . | 7% | . | .
COc1cccc(N=Nc2c(N)[nH]n3c(=O)c4c(nc23)CCCC4)c1 | ? | ? | 35% | -15 | -2
COC(=O)c1ccc(NC(=O)Nc2ccc3c(c2)OCO3)cc1 | ? | -14%[46.1 µM] | -4% | 87* | 50*
CC(=O)c1c(C)[nH]c(C(=O)OCc2ccc([N+](=O)[O-])cc2)c1C | -4%[46.1 µM] | 2%[46.1 µM] | 9% | 56* | 15*
Cc1ccc(OCCCCn2c(-c3ccc(Cl)cc3)nc3ccccc3c2=O)cc1 | 0%[46.1 µM] | 20%[46.1 µM] | . | . | .
Cc1ccc(CSC2=NC(C)(C)Nc3ccccc32)c(C)c1 | . | 16%[46.1 µM] | . | . | .
COc1ccc2[nH]cc(CCCN3C(=O)c4ccccc4C3=O)c2c1 | ? | 11µM* | -16% | 33 | -3
CCCCCCCCCCCCCCCC[n+]1cccc2ccccc21 | ? | 7.9µM* | -2% | -13 | -9
Fc1ccc(-c2nc3c(Cl)cc(C(F)(F)F)cn3c2Cc2ccccc2)cc1 | . | . | -12% | . | .
CC(C)C(NC(=O)c1ccc(F)cc1)C(=O)N1CCN(C(=O)c2ccco2)CC1 (centres undefined) | . | . | -7% | . | .
NC(=O)COC(=O)c1ccc(-c2ccccc2)cc1 | 0%[46.1 µM] | 11%[46.1 µM] | -6% | 64* | 17*
CCS(=O)(=O)n1nc(-c2ccc(OC)cc2)nc1N | 16%[46.1 µM] | 8% | 3% | 23 | 23*
COc1ccc(N2CCN(C(=O)c3ccc(NS(=O)(=O)c4ccc(F)cc4)cc3)CC2)cc1 | 5% | -2% | -10% | 43 | 13
CN(CC(=O)Nc1ccc2c(c1)CCC2)CC(=O)Nc1ccccc1Br | -25% | -9% | 53% | -16 | -1
Cc1ccc(Cn2c(=N)n(CC(O)COc3ccccc3)c3ccccc32)cc1 (centres undefined) | 16µM* | ? | 6% | -22 | -6
Cc1cc(-c2cccs2)n[nH]1 | 4% | 2% | -3% | 28 | 14
CCc1nc2ccccc2c(C(=O)OCC(=O)N2CC(C)OC(C)C2)c1C (centres undefined) | -2% | -7% | 8% | . | .
CCN(CC)CCCN1C(=O)C(=O)/C(=C(/O)c2ccc(C)cc2)C1c1ccccn1 (centres undefined) | -6% | -20% | 21% | 8 | -3
Cc1ccccc1-c1nnc(-c2ccccc2)o1 | ? | ? | 18% | 95* | 35*
CCc1nnc(NS(=O)(=O)c2ccc(N=Cc3c(C)[nH]n(-c4ccc(C)c(C)c4)c3=O)cc2)s1 | 4% | 8% | 46% | 10 | 12*
Cc1ccccc1-c1nnc(-c2cccs2)o1 | . | . | 9% | 85* | 58*
N#Cc1cc2cc3c(cc2nc1SCC(=O)N1CCOCC1)OCCO3 | ? | ? | -13% | 74* | 52*
SMILES | MARV entry inh | LASV entry inh | AMA1-RON2 inh | Shiga toxin inh | Cycloheximide cs
COc1ccccc1N1CCN(C(=S)Nc2ccc(F)cc2)CC1 | -21%[46.1 µM] | -34%[46.1 µM] | -1% | 45* | 34*
O=C(Nc1nc(=O)n(C(=O)C2CC2)s1)c1ccccc1 | ? | 0% | 4% | 2 | 27*
COc1ccc(/C=C2/SC(=S)N(CCCC(=O)Nc3cccc(O)c3)C2=O)cc1 | 7.9µM* | ? | -16% | 45* | 35*
COc1ccc(OC)c(NC(=O)C2CCN(S(=O)(=O)c3c(C)noc3/C=C/c3ccc(C)cc3)CC2)c1 | . | 17%[46.1 µM] | . | . | .
O=c1[nH]c(SCc2cccc([N+](=O)[O-])c2)nc2[nH]ncc12 | . | . | 5% | 28 | -4
Cn1c(N)c(S(=O)(=O)c2ccc(Br)cc2)c2nc3ccccc3nc21 | 6.3µM* | 8% | 4% | -16 | 1
CSc1ncnc2c1ncn2CCCNc1ccc(C)c(C)c1 | . | . | -19% | . | .
CCOc1ccc(C(=O)N2CCN(Cc3ccccc3)CC2)cc1 | 11% | -15% | -10% | 8 | 17
Cc1cc(C)n2c(Br)c(CSc3nc4ccccc4o3)nc2n1 | 20% | -4% | -5% | 40 | 41*
O=C(N/N=C/c1cccs1)c1ccc2ncccc2c1 | -7%[46.1 µM] | -14%[46.1 µM] | 18% | 46* | 18
COc1ccc(Br)cc1/C=C/c1ccc2cccc(O)c2n1 | -1%[46.1 µM] | -20%[46.1 µM] | 72% | 44 | 24
Cc1cccc(C(=O)O/N=C(\N)c2ccc(Br)cc2)c1 | 12% | -15% | 2% | 63 | 56*
CCOC(=O)[C@]12CCCC=C1N(Cc1cccc3ccccc13)C(=O)[C@H](CC(=O)N1CCN(C(=O)C3CC3)CC1)C2 | . | . | -13% | . | .
O=[N+]([O-])c1cc(S(=O)(=O)Nc2cccc(Cl)c2)ccc1N/N=C/c1ccc(N2CCOCC2)cc1 | . | . | 4% | 17 | 2
O=C(CN1C(=O)C2C3CCC(C3)C2C1=O)NCc1ccco1 (centres undefined) | 23%[46.1 µM] | -6% | -2% | 43* | 11
CCn1c(Cc2ccccc2)nnc1SCC(=O)c1c(N)n(C2CC2)c(=O)[nH]c1=O | . | . | 9% | . | .
N#Cc1ccc(Nc2ccccc2)c(N)c1 | 2% | -13% | -9% | -9 | 4
Cc1cc2oc(=O)sc2cc1NS(=O)(=O)c1ccccc1 | -1%[46.1 µM] | 11µM* | -9% | -12 | -5
O=C(O)c1ccc2c(c1)C(=O)N(c1nccs1)C2=O | -1%[46.1 µM] | 17% | -20% | 20 | -4
Cc1ccccc1-c1cc(=O)c2c(O)cccc2o1 | . | . | -3% | 28* | 22*
Cc1cc(C)c(NC(=O)c2ccc3nccnc3c2)c(C)c1 | 0%[46.1 µM] | 4% | 1% | . | .
Cc1cc(C(=O)N/N=C/c2sccc2C)no1 | ? | 10% | 13% | 43* | 27*
Cc1ccc2cccc(NC(=O)COc3ccccc3[N+](=O)[O-])c2n1 | -22%[46.1 µM] | -20%[46.1 µM] | . | . | .
COC(=O)c1ccccc1SCC(=O)Nc1ccc(N2CCOCC2)cc1 | -23% | ? | 1% | 55* | 37*
Cc1cccc2c1-c1sc(C(=O)N3CCN(c4ccc(F)cc4)CC3)cc1CO2 | 2%[46.1 µM] | . | . | . | .
